Test results reported in PubChem BioAssay (EPA / NIEHS).
Records with an inconclusive call do not appear. Calls of active or inactive are those of the source. How the source made its calls: active means hit-call score of the fitted dose curve at least 0.9, where 1 is the maximum; inconclusive means response in the unintended direction; inactive means score below 0.9.

Assay: Tanguay_ZF_120hpf_CFIN_legacy: (Legacy) Oregon State University Tanguay Lab 120 Hour Post-fertilization zebrafish Assay for Caudal Fin Malformation (AID 2283649)
Method in brief: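 Dechorionated 5D wild-type zebrafish, static exposure 6–120 hpf, 28C, sealed and dark, 0.64% v/v DMSO final. Binary fin-malformation call at 120 hpf, brightfield; gain of signal vs DMSO baseline.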

Compound	outcome	AC50
C[N+]1(C)CCCCC1	inactive	
O=[N+]([O-])c1cc(C(F)(F)F)c(Cl)c([N+](=O)[O-])c1Nc1ncc(C(F)(F)F)cc1Cl	inactive	
CCCOCC(=Nc1ccc(Cl)cc1C(F)(F)F)n1ccnc1	inactive	
CCOC(=O)COc1cc(-c2nn(C)c(OC(F)F)c2Cl)c(F)cc1Cl	inactive	
CCOP(=O)(SC(C)CC)N1CCSC1=O (stereo not given)	inactive	
CC(COc1ccc(Oc2ccccc2)cc1)Oc1ccccn1 (stereo not given)	inactive	
CN(C)[C@@H]1C(=O)C(C(N)=O)=C(O)[C@@]2(O)C(=O)C3=C(O)c4c(O)cccc4[C@@](C)(O)[C@H]3[C@H](O)[C@@H]12	inactive	
CCC(=NOC/C=C/Cl)C1=C(O)CC(C2CCOCC2)CC1=O (stereo not given)	inactive	
CCOP(=S)(OCC)OC(Cl)C(Cl)(Cl)Cl (stereo not given)	inactive	
CC1=NNC(=O)N(/N=C/c2cccnc2)C1	inactive	
Cc1ccn2nc(S(=O)(=O)Nc3c(F)cccc3F)nc2n1	inactive	
Nc1c(Cl)cc([N+](=O)[O-])cc1Cl		39.1 µM (active)
CCCSP(=O)(OCC)Oc1ccc(Br)cc1Cl (stereo not given)	inactive	
CCOP(=O)(OCC)Oc1cc(C)nc(C(C)C)n1	inactive	
COc1ccc(C(=CC(=O)N2CCOCC2)c2ccc(Cl)cc2)cc1OC		37.3 µM (active)
CNC(=O)ON=C(C)SC	inactive	
CCCSP(=O)(OCC)SCCC	inactive	
CCc1cnc(C2=NC(C)(C(C)C)C(=O)N2)c(C(=O)O)c1 (stereo not given)	inactive	
C#CC(C)(C)NC(=O)c1cc(Cl)cc(Cl)c1	inactive	
CC(C1CC1)C(O)(Cn1cncn1)c1ccc(Cl)cc1 (stereo not given)	inactive	
CCNc1nc(Cl)nc(NC(C)(C)C#N)n1	inactive	
CCCCOC(=O)[C@@H](C)Oc1ccc(Oc2ccc(C#N)cc2F)cc1	inactive	
COP(=O)(NC(C)=O)SC (stereo not given)	inactive	
CCOP(=S)(OCC)Oc1ccc([N+](=O)[O-])cc1	inactive	
CNc1cnn(-c2cccc(C(F)(F)F)c2)c(=O)c1Cl	inactive	
CSc1nc(NC(C)C)nc(NC(C)C)n1	inactive	
O=C(O)c1cc(Oc2ccc(C(F)(F)F)cc2Cl)ccc1[N+](=O)[O-]	inactive	
C=C(C)[C@H]1Cc2c(ccc3c2O[C@@H]2COc4cc(OC)c(OC)cc4[C@@H]2C3=O)O1	inactive	
CNC(=O)Oc1cccc2c1OC(C)(C)O2	inactive	
CCCOc1nn(C(=O)NS(=O)(=O)c2ccccc2C(=O)OC)c(=O)n1C	inactive	
